RE007 growth inh – less growth of the S. pombe RE007 Vpr strain | S. pombe RE007 Vpr strain, BacTiter-Glo ATP luminescence, 24 h | Potency, µM (series often up to 92.2 µM), usual class: inhibitors | 360,000 compounds, 0.21% hits; active = well fitted falling curve with a large enough effect; inconclusive = small, poorly fitted or top-dose-only effect; inactive = no such curve, though single readings can be large or run the other way; note: nearly all actives have a fitted effect of over 50% in size
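Fission yeast RE007 carrying one integrated HIV-1 vpr copy, seeded at OD 0.01 in PMG+AL medium with 23 nL pinned compound. Grown 24 h at 30 degrees; viability read by BacTiter-Glo luminescence after 5 min.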
Pf growth 48h – inhibits P. falciparum growth in the first generation, 48 h; P. falciparum luciferase growth in erythrocytes, 48 h; Potency, µM (highest dose often 28.7 µM), actives largely listed as inhibitors; 310,000 compounds, 5.9% hits; AID 504832; active = well fitted inhibition curve with a large enough effect; inconclusive = small, poorly fitted or top-dose-only effect, or another doubt; inactive = no such curve, though single readings can be large or run the other way
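Growth was read as firefly luciferase luminescence after a 48 h, 37 C, 5% CO2 exposure of compounds to reporter-bearing P. falciparum cultures (0.1% parasitemia, 2% hematocrit final) in Albumax-supplemented RPMI 1640.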
SARS PLpro yeast – inhibitors of SARS-CoV papain-like protease in yeast. 330,000 compounds, 0.19% hits. S. cerevisiae expressing SARS-CoV PLpro, growth rescue. Potency, µM (series often up to 32.9 µM), actives largely listed as activators; note: nearly all actives have a fitted effect of over 55% in size
Pf growth 96h – P. falciparum growth inhibition at 96 hour, primary screen for plastid delayed-death inhibitors; P. falciparum luciferase reporter growth, 96 h; Potency, µM (titrated, usually from 28.7 µM), usual class: inhibitors; 320,000 compounds, 6.9% hits; AID 504834; active = well fitted inhibition curve with a large enough effect; inconclusive = small, poorly fitted or top-dose-only effect, or another doubt; inactive = no such curve, though single readings can be large or run the other way
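96 h incubation, 37 C, 5% CO2, of luciferase-reporter P. falciparum-infected RBCs (2% hematocrit, 0.05% parasitemia final) with test compounds; endpoint luminescence.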
NS1 function inh – inhibitors of influenza NS1 protein function. AID 2326. 270,000 compounds, 0.4% hits. Potency, µM (titrated, usually from 46.1 µM); note: actives are rising curves; nearly all actives have a fitted effect of over 50% in size
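Read-out: OD600 growth recovery of NS1-expressing budding yeast. Cells grown overnight at 30C in -URA glucose medium, washed, resuspended and diluted 1:100 in 2% galactose assay medium, pH 6.0. Same strain lacking NS1 served as positive control.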
Hits are given with their value; . = inactive; ? = inconclusive; / = not tested or not shown. An excerpt weighted towards active compounds, which were near 9.5% of everything screened. Unless noted, calls come from the whole dose curve.

SMILES	RE007 growth inh	Pf growth 48h	SARS PLpro yeast	Pf growth 96h	NS1 function inh
CC1(C(=O)NCc2cccc(Cl)c2)Cc2c(-c3ccc4c(c3)OCO4)ccnc2O1 (configuration not stated)	.	/	/	/	/
O=C(Cn1cccc1C(=O)c1ccccc1)NCc1cccc(Cl)c1	.	.	.	13µM	/
O=C(NC1CCCCC1)c1cc(-c2ccco2)on1	.	.	.	12µM	.
O=C(CCc1nnc(COc2ccccc2)o1)NCCc1cccs1	.	.	.	10µM	.
C=C(C)Cn1c(N2CCC(Cc3ccccc3)CC2)nc2c1c(=O)[nH]c(=O)n2C	.	13.1µM	.	?	.
CN(C)c1ccc(/C=N/NC(=S)NCc2ccccc2)cc1	.	?	.	12µM	.
COc1cccc(C(O)c2nc(-c3cccc(F)c3)cs2)c1 (configuration not stated)	.	/	/	/	/
O=C1NCCCC2c3cc(O)c4ccccc4c3OC12N1CCCCC1 (configuration not stated)	/	8.3µM	.	.	.
CCOc1ccc(C2C(C(=O)OC)=CN(CCOC)C=C2C(=O)OC)cc1	.	?	.	?	.
COc1ccc(C(=O)NC(=S)NNC(=O)c2cnccn2)cc1	.	2.6µM	.	?	.
N#Cc1nc(Cc2cccc3ccccc23)oc1N1CCN(c2ccccc2)CC1	.	/	.	.	.
COCCN(C(=O)CCc1ccc(OC)cc1)c1nnc(-c2ccncc2)s1	.	.	.	.	.
c1ccc2c(c1)[nH]c1c(N3CCC4(CC3)OCCO4)ncnc12	.	/	.	?	.
O=C(O)C1CC=CCC1C(=O)Nc1cccnc1 (configuration not stated)	.	9.28µM	.	.	.
N#C/C(=C\c1ccc(O)cc1)C(=O)N1CCCC1	.	.	.	.	.
COCCNC(=O)c1nc2c(nnn2Cc2cc(C)ccc2C)c(=O)[nH]1	.	.	?	9.28µM	.
CC(=O)Nc1ccc(NC(=O)C(C)OC(=O)c2ccccc2NS(=O)(=O)c2cccs2)cc1 (configuration not stated)	.	.	.	?	.
CC(C)OC(=O)c1ccc(NC(=O)Cn2c(-c3nonc3N)nc3ccccc32)cc1	.	10µM	.	8.3µM	.
Cc1ccc(N(Cc2ccco2)C(=O)c2cccc(S(=O)(=O)N(C)C)c2)cc1	.	?	.	.	.
COc1cc(C2Nc3ccc4ccccc4c3C3=C2C(=O)CC(C)(C)C3)ccc1OC(C)C(=O)O (configuration not stated)	.	1.65µM	.	?	.
CC(C)(C)C(=O)OCOP(=O)(COCCn1cnc2c(N)ncnc21)OCOC(=O)C(C)(C)C	/	15µM	/	6.7µM	/
Cc1cc(C(=O)CN2C(=O)NC(C)(CC(C)C)C2=O)c(C)n1-c1ccc2c(c1)OCO2 (configuration not stated)	.	?	.	4.1µM	.
CC(C)NC(=O)N(C)C[C@H]1Oc2ccc(NS(=O)(=O)c3ccc(F)cc3)cc2C(=O)N([C@H](C)CO)C[C@@H]1C	.	/	.	/	/
N#Cc1nc(Cc2cccc3ccccc23)oc1N1CCOCC1	.	?	.	2.08µM	.
COc1ccccc1Nc1nc(-c2sc(NC(=O)CC(C)C)nc2C)cs1	.	?	.	1.9µM	?
SMILES	RE007 growth inh	Pf growth 48h	SARS PLpro yeast	Pf growth 96h	NS1 function inh
Cc1cccc(NC(=S)NCC23C=CC(O2)C2C(=O)N(c4ccc(Cl)cc4)C(=O)C23)c1 (configuration not stated)	3.5µM	.	.	.	.
CSCc1ccc(C(=O)NC2CC(C)(C)Cc3c2cnn3-c2ccc(F)cc2)o1 (configuration not stated)	.	?	.	?	.
O=C(NNS(=O)(=O)c1ccccc1)c1ccc([N+](=O)[O-])cc1	.	.	/	14.7µM	.
O=C(CCCOc1ccc(Br)cc1)Nc1ccc(S(=O)(=O)N2CCOCC2)cc1	.	?	.	8.3µM	/
CN(C)CCC(=O)c1ccc2c(c1)OCO2	11.2µM	.	.	.	.
CSCC[C@@H](C(=O)O)N(C)C	/	/	/	/	.
CCOC(=O)N1CCN(CCC(=O)c2ccc(OC)cc2)CC1	28µM	.	.	.	/
COc1ccc(OCC(=O)Nc2cc(S(=O)(=O)N3CCCC3)ccc2Cl)cc1	.	.	.	.	/
CCOC(=O)C1=C(C)N=c2s/c(=C/c3ccc(OCC(=O)O)cc3)c(=O)n2C1c1ccc(F)cc1 (configuration not stated)	.	3.3µM	.	?	.
CCOC(=O)C1C(c2ccc(O)c(OCC)c2)NC(=S)NC1(O)C(F)(F)F (configuration not stated)	.	.	.	.	?
Cn1c(=O)c(C(=O)c2ccc(S(C)(=O)=O)c(Cl)c2Cl)c(O)c2ccccc21	.	/	/	/	/
CCN(CC)S(=O)(=O)c1cc(NC(=O)Cc2ccc(S(=O)(=O)N3CCOCC3)s2)ccc1Cl	.	/	/	/	/
CCOC(=O)C1(Cc2ccccc2)CCCN(Cc2ccncc2)C1 (configuration not stated)	.	9.28µM	.	.	.
Cc1ccc(/C=C2/SC(=S)N(CCCC(=O)Nc3ccc(O)cc3)C2=O)cc1	.	?	.	.	.
Cc1cccc(NC(=O)CCn2cnnn2)c1	.	.	.	.	/
Cc1cc(NC(=O)CSc2nnc(Nc3ccccc3C)s2)no1	.	?	.	?	.
O=C(C1CCN(Cc2cn[nH]c2-c2ccc(F)cc2F)CC1)N1CCOCC1	.	.	.	.	.
CC(Oc1ccc2ccccc2c1)C(=O)NNC(=O)Nc1ccccc1F (configuration not stated)	.	.	.	.	.
Cc1ccc(NC(NC(=O)OCCn2c([N+](=O)[O-])cnc2C)C(Cl)(Cl)Cl)cc1 (configuration not stated)	/	5.2µM	.	?	.
CCCCNC(=O)Cn1c(=O)n(C)c2ccccc21	.	.	.	7.4µM	.
CCCC(=O)Nc1ccc2nc(SCC(=O)N3CCCC3)sc2c1	.	?	.	.	.
CN1CCN(C(=O)C(C(=O)c2ccc(F)cc2)n2ccccc2=O)CC1 (configuration not stated)	.	.	.	2.3µM	.
CCc1sc(N(C(=O)Cc2ccccc2)c2cccc(F)c2)nc1-c1ccc(C)cc1	.	?	.	?	.
Cc1ccc(C(C(=O)NCC2CCCO2)N(C(=O)c2snc(C(N)=O)c2N)c2ccc3c(c2)OCCO3)cc1 (configuration not stated)	.	10.4µM	.	.	.
CCCN(C(=O)C(=O)Nc1ccc2nc3n(c(=O)c2c1)CCCCC3)c1ccc(OCC)cc1	.	0.117µM	.	.	.
SMILES	RE007 growth inh	Pf growth 48h	SARS PLpro yeast	Pf growth 96h	NS1 function inh
COc1cc(/C=C/C(=O)O)cc(S(=O)(=O)Nc2ccc(S(=O)(=O)N3CCCCC3)cc2)c1OC	.	.	.	.	/
OCCNCc1ccc(-c2ccccc2)cc1	.	.	.	.	.
COc1ccc(C(=O)C(c2ccccc2)N2CCOCC2)cc1 (configuration not stated)	.	?	.	?	.
Cc1cc(NCC2CCCO2)n2c(nc3ccccc32)c1C#N (configuration not stated)	.	?	/	?	.
Cc1cc(Br)ccc1SCC(=O)OCC(=O)Nc1ncc(C(F)(F)F)cc1Cl	.	.	.	.	.
CCN(Cc1nc2ccccc2c(=O)[nH]1)C(=O)c1cccc(NC(=O)c2cccs2)c1	.	?	.	?	/

Source: PubChem BioAssay (National Center for Advancing Translational Sciences (NCATS))
